3 compounds from PubChem BioAssay (EPA / NIEHS) can be followed below.

In general, AC50 refers to the concentration at which the activity in the assay is half-maximal.

Settings in all cases: mRNA level, 48 h; actives raise or lower the signal
Read-out in assay [1]: Protein phosphatase 2A (PPP2R4), PTPA (gene 5524)
Description: LTEA_HepaRG_PPP2R4: Life Technologies and Expression Analysis (LTEA) Assay for Protein phosphatase 2A (PPP2R4) using HepaRG (AID 2283522). Put shortly: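 Gene-expression endpoint in HepaRG hepatic cells: 48 h treatment across eight half-log concentrations up to 100 uM in 0.5% DMSO. PPP2R4 mRNA by qRT-PCR, normalized to three endogenous control genes.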

Read-out in assay [2]: Phosphatase and tensin (PTEN), PTEN (gene 5728)
Description: LTEA_HepaRG_PTEN: Life Technologies and Expression Analysis (LTEA) Assay for Phosphatase and tensin (PTEN) using HepaRG (AID 2283523). The procedure, abridged: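 Read-out is PTEN transcript level by multiplexed TaqMan qRT-PCR after 48 h chemical treatment of human HepaRG cultures in serum-free induction medium. Concentrations spanned 100 uM downward in half-log steps, 0.5% DMSO throughout; activity fitted in both directions against vehicle.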

Read-out in assay [3]: solute carrier (SLC22A1), SLC22A1 (gene 6580)
Put plainly: LTEA_HepaRG_SLC22A1: Life Technologies and Expression Analysis (LTEA) Assay for solute carrier (SLC22A1) using HepaRG (AID 2283524). Put shortly:
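HepaRG (human liver line), 48 h dosing in serum-free induction medium; 8 conc., half-log down from 100 uM, 0.5% DMSO vehicle, duplicates. Endpoint: SLC22A1 mRNA, qRT-PCR, housekeeping-normalized; gain/loss fit vs DMSO.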

Read-out in assay [4]: Pyruvate Dehydrogenase Kinase 4 (PDK4), PDK4 (gene 5166)
Put plainly: LTEA_HepaRG_PDK4: Life Technologies and Expression Analysis (LTEA) Assay for Pyruvate Dehydrogenase Kinase 4 (PDK4) using HepaRG (AID 2283525). Put shortly: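 In this multiplexed human HepaRG expression assay, cells are treated 48 h with test chemicals across an eight-point range starting at 100 uM. PDK4 mRNA changes, normalized to ACTB/GAPDH/POLR2A, are fitted in both directions relative to vehicle.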

Read-out in assay [5]: NAD(P)H dehydrogenase [quinone] 1 (NQO1), NQO1 (gene 1728)
Description: LTEA_HepaRG_NQO1: Life Technologies and Expression Analysis (LTEA) Assay for NAD(P)H dehydrogenase [quinone] 1 (NQO1) using HepaRG (AID 2283526). Put shortly:
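Human HepaRG hepatic cells received chemicals for 48 h in serum-free induction medium with 0.5% DMSO, up to 100 uM. Expression was assessed by TaqMan qRT-PCR against housekeeping controls and fitted bidirectionally against DMSO.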

Read-out in assay [6]: Nuclear factor erythroid 2-related factor 2 (Homo sapiens) (UniProt Q16236)
Description: LTEA_HepaRG_NFE2L2: Life Technologies and Expression Analysis (LTEA) Assay for Nuclear factor erythroid 2-related factor 2 (NFE2L2) Transcription Factor using HepaRG (AID 2283527). The procedure, abridged:
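Transcript level of NFE2L2 is the read-out, measured by microfluidic TaqMan qRT-PCR and normalized to three housekeeping genes. Human HepaRG cultures received test chemical for 48 h at up to 100 uM in half-log steps. Gain or loss of signal is fitted relative to 0.5% DMSO.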

Read-out in assay [7]: succinate dehydrogenase complex iron sulfur subunit B (SDHB), SDHB (gene 6390)
Put plainly: LTEA_HepaRG_SDHB: Life Technologies and Expression Analysis (LTEA) Assay for succinate dehydrogenase complex iron sulfur subunit B (SDHB) using HepaRG (AID 2283528). The procedure, abridged:
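SDHB transcript level read by TaqMan qRT-PCR, housekeeping-normalised (ACTB, GAPDH, POLR2A), after 48 h chemical treatment of plated HepaRG cells; eight concentrations top 100 uM, half-log steps, 0.5% DMSO, duplicates; fitted both directions against DMSO.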

Read-out in assay [8]: Signal transducer and activator of transcription 3 (Homo sapiens) (UniProt P40763)
Description: LTEA_HepaRG_STAT3: Life Technologies and Expression Analysis (LTEA) Assay for Signal transducer and activator of transcription (STAT3) using HepaRG (AID 2283529). The procedure, abridged: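 Read-out is STAT3 mRNA level by qRT-PCR, normalized to three housekeeping genes, in human HepaRG liver cells treated for 48 h. Concentrations ran from 100 uM downward in half-log steps; curves were fitted for gain or loss relative to 0.5% DMSO.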

Read-out in assay [9]: solute carrier (SLCO1B1), SLCO1B1 (gene 10599)
Description: LTEA_HepaRG_SLCO1B1: Life Technologies and Expression Analysis (LTEA) Assay for solute carrier (SLCO1B1) using HepaRG (AID 2283530). Put shortly: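 Differentiated human HepaRG cells were exposed for 48 h in serum-free induction medium to eight half-log concentrations, top 100 uM, in 0.5% DMSO. SLCO1B1 mRNA was measured by qRT-PCR, normalized to ACTB, GAPDH and POLR2A, and fitted bidirectionally against DMSO.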

Read-out in assay [10]: sulfotransferase 2A1 (SULT2A1), SULT2A1 (gene 6822)
Put plainly: LTEA_HepaRG_SULT2A1: Life Technologies and Expression Analysis (LTEA) Assay for sulfotransferase 2A1 (SULT2A1) using HepaRG (AID 2283531). The procedure, abridged: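 HepaRG human liver cells, 48 h exposure in serum-free induction medium to 8 half-log concentrations topping at 100 µM (0.5% DMSO), duplicate wells. SULT2A1 mRNA measured by TaqMan qRT-PCR, normalized to ACTB/GAPDH/POLR2A; bidirectional fit against DMSO.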

Read-out in assay [11]: Transforming Growth Factor (TGFB1), TGFB1 (gene 7040)
Put plainly: LTEA_HepaRG_TGFB1: Life Technologies and Expression Analysis (LTEA) Assay for Transforming Growth Factor (TGFB1) Transporter using HepaRG (AID 2283533). Put shortly:
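Differentiated HepaRG cells exposed 48 hr in serum-free induction medium to eight half-log concentrations up to 100 uM (0.5% DMSO), duplicate; TGFB1 mRNA by TaqMan qRT-PCR normalised to ACTB, GAPDH, POLR2A; bidirectional fit against DMSO.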

Read-out in a further assay: TIMP1, TIMP1 (gene 7076)
Put plainly: LTEA_HepaRG_TIMP1: Life Technologies and Expression Analysis (LTEA) Assay for TIMP1 using HepaRG (AID 2283534).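 Also: TaqMan qRT-PCR signal normalized to ACTB GAPDH and POLR2A housekeeping genes.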 The procedure, abridged: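 Differentiated HepaRG cells exposed 48 h in serum-free induction medium, duplicates, eight half-log concentrations from 100 uM in 0.5% DMSO. TIMP1 mRNA by qRT-PCR normalized to ACTB, GAPDH, POLR2A; bidirectional fitting against DMSO.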

Read-out in assay [12]: Tumor necrosis factor receptor 1 (TNFRSF1A), TNFRSF1A (gene 7132)
Put plainly: LTEA_HepaRG_TNFRSF1A: Life Technologies and Expression Analysis (LTEA) Assay for Tumor necrosis factor receptor 1 (TNFRSF1A) using HepaRG (AID 2283535). The procedure, abridged: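 Differentiated HepaRG cells in serum-free induction medium, exposed 48 h in duplicate to 8 half-log concentrations up to 100 uM in 0.5% DMSO. TNFRSF1A mRNA by Fluidigm TaqMan qRT-PCR, normalized to ACTB, GAPDH, POLR2A; bidirectional fit.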

Read-out in assay [13]: Cellular tumor antigen p53 (Homo sapiens) (UniProt P04637)
Description: LTEA_HepaRG_TP53: Life Technologies and Expression Analysis (LTEA) Assay for Tumor Protein P53 (TP53) using HepaRG (AID 2283537). Put shortly: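 TP53 transcript measured by qRT-PCR, normalized to three housekeeping genes, after 48 h treatment of human HepaRG cultures with chemicals from 100 uM downward in half-log steps (0.5% DMSO vehicle, serum-free induction medium). Up- or down-regulation fitted against DMSO.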

Read-out in assay [14]: UDP glucuronosyltransferase (UGT1A1), UGT1A1 (gene 54658)
Put plainly: LTEA_HepaRG_UGT1A1: Life Technologies and Expression Analysis (LTEA) Assay for UDP glucuronosyltransferase (UGT1A1) using HepaRG (AID 2283538). Put shortly: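 Human liver HepaRG cultures receive test chemical for 48 h, up to 100 uM in 0.5% DMSO, with phenobarbital induction controls. UGT1A1 mRNA is measured by qRT-PCR and normalized to ACTB, GAPDH and POLR2A.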

Read-out in assay [15]: UDP glucuronosyltransferase (UGT1A6), UGT1A6 (gene 54578)
Put plainly: LTEA_HepaRG_UGT1A6: Life Technologies and Expression Analysis (LTEA) Assay for UDP glucuronosyltransferase (UGT1A6) using HepaRG (AID 2283539). Put shortly:
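Differentiated HepaRG cells, ~100,000/well, were exposed for 48 h in serum-free induction medium with 0.5% DMSO to 8-point half-log series topping at 100 uM, in duplicate. mRNA measured by Fluidigm TaqMan qRT-PCR, normalized to ACTB, GAPDH and POLR2A.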

Read-out in assay [16]: X-box binding protein 1 (XBP1), XBP1 (gene 7494)
Put plainly: LTEA_HepaRG_XBP1: Life Technologies and Expression Analysis (LTEA) Assay for X-box binding protein 1 (XBP1) using HepaRG (AID 2283540). The procedure, abridged:
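Differentiated human HepaRG cells in serum-free induction medium exposed 48 h in duplicate to eight half-log concentrations up to 100 uM in 0.5% DMSO. XBP1 mRNA measured by Fluidigm TaqMan qRT-PCR, normalized to ACTB, GAPDH, POLR2A; bidirectional fitting against DMSO.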

Read-out in assay [17]: Nuclear factor NF-kappa-B p105 subunit (Homo sapiens) (UniProt P19838)
Description: LTEA_HepaRG_NFKB1: Life Technologies and Expression Analysis (LTEA) Assay for Nuclear Factor Kappa B Subunit 1 (NFKB1) using HepaRG (AID 2283521). Put shortly:
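NFKB1 transcript was measured by TaqMan qRT-PCR on Fluidigm arrays, normalised to three housekeeping genes and fitted in both directions against 0.5% DMSO. HepaRG cells were dosed in duplicate for 48 h in serum-free induction medium, eight half-log steps from 100 uM.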

Read-out in assay [18]: Transforming Growth Factor (TGFA), TGFA (gene 7039)
Description: LTEA_HepaRG_TGFA: Life Technologies and Expression Analysis (LTEA) Assay for Transforming Growth Factor (TGFA) using HepaRG (AID 2283532). Put shortly: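 HepaRG (human liver line), 48 h exposure, 8 conc. half-log down from 100 uM, 0.5% DMSO vehicle, duplicates; serum-free induction medium. TGFA mRNA by TaqMan qRT-PCR, ACTB/GAPDH/POLR2A normalization; gain/loss fit vs DMSO.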

The source made the active and inactive calls. The calls were made as follows: active = hit-call score of the fitted dose curve at least 0.9, where 1 is the maximum; inactive = score below 0.9.

Chain of Nuclear factor erythroid 2-related factor 2 (Homo sapiens) (Q16236 whole entry, looked up): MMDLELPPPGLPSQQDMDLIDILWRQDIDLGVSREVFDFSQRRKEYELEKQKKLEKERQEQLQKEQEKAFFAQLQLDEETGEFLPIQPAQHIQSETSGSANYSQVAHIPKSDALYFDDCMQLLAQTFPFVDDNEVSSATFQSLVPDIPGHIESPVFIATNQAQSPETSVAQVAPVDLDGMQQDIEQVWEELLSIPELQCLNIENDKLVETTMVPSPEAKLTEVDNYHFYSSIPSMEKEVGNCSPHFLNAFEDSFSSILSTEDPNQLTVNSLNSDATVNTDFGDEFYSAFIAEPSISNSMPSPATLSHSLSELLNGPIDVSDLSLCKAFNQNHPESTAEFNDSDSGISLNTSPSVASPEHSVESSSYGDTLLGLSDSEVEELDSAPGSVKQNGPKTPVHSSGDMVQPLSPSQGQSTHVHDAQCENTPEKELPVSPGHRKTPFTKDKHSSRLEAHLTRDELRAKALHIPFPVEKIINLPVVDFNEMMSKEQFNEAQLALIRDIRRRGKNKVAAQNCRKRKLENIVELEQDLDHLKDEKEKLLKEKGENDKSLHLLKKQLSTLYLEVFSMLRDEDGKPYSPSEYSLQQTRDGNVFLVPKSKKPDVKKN
Chain of Signal transducer and activator of transcription 3 (Homo sapiens) (P40763 whole entry, looked up): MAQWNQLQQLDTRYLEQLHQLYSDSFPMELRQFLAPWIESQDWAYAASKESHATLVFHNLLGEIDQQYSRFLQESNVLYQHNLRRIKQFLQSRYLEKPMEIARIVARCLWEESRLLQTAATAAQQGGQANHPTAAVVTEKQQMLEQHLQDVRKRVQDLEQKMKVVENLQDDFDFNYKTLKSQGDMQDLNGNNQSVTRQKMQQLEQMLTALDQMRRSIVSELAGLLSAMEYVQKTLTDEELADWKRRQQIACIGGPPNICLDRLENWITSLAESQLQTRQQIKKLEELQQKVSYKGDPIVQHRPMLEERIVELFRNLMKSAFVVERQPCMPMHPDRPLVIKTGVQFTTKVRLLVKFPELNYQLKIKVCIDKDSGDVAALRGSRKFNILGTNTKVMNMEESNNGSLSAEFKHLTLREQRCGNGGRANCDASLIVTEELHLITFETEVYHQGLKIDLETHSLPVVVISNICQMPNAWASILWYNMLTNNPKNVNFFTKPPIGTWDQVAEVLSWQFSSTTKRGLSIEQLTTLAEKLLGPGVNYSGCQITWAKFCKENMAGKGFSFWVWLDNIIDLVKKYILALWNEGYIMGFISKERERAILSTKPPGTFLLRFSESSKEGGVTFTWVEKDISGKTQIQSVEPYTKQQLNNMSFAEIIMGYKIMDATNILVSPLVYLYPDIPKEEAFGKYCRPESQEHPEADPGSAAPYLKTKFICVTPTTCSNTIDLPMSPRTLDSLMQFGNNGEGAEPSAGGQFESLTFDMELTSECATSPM
Chain of Cellular tumor antigen p53 (Homo sapiens) (P04637 whole entry, looked up): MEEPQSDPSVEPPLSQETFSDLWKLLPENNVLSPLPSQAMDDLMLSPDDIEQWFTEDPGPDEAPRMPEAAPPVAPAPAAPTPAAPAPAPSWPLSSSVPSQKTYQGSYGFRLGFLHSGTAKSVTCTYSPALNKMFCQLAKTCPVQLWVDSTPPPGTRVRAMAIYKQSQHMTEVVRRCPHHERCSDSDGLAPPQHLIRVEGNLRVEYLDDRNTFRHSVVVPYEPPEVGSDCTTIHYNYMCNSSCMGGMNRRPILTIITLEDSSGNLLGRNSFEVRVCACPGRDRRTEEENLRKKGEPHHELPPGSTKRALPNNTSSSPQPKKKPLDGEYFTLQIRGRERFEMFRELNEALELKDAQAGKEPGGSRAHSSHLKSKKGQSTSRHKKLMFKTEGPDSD
Chain of Nuclear factor NF-kappa-B p105 subunit (Homo sapiens) (P19838 whole entry, looked up): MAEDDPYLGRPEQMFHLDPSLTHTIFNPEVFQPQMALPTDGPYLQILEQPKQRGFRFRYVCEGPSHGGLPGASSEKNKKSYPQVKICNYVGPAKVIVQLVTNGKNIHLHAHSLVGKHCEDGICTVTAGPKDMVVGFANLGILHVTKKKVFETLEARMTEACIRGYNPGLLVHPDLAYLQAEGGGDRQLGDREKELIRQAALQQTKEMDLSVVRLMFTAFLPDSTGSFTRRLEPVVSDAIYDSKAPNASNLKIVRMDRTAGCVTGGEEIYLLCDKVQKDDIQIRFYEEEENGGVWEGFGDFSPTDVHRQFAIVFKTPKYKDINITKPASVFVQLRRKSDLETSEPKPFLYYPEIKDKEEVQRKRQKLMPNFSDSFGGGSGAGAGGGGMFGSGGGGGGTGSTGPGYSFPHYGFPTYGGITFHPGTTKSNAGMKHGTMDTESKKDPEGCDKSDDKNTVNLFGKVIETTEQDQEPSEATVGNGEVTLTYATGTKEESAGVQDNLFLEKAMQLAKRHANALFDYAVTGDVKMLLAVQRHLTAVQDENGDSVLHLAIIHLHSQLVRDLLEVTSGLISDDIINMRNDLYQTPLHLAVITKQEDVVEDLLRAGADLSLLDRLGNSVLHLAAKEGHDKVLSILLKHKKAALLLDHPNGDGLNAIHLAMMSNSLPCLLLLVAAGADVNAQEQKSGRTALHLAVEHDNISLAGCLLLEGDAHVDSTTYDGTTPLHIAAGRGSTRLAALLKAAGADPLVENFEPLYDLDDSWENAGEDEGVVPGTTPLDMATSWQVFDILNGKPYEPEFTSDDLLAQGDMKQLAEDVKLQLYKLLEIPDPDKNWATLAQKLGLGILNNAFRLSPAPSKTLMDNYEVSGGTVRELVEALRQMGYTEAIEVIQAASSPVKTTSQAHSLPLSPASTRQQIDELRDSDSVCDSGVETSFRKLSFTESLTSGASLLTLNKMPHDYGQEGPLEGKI

For the compound `O=S1(=O)CCCO1`, the outcome in assay [1], in [2], in assay [3], in assay [4], in [5] and in [6] was inactive. Also, the outcome in assay [7] is “inactive”; in [8], “inactive”; in assay [9], “inactive”; in [10] it was “inactive”; in [11], “inactive”; in the assay with TIMP1, TIMP1 (gene 7076) it was “inactive”. In addition, the compound was called inactive in [12], in assay [13], in [14], in assay [15] and in assay [16].

In the case of `OC[C@H]1O[C@@](CO)(O[C@H]2O[C@H](CO)[C@@H](O)[C@H](O)[C@H]2O)[C@@H](O)[C@@H]1O`, the compound was called inactive in assay [17], in assay [1], in [2], in [3], in [4] and in assay [5]. In addition, the compound was called inactive in assay [6], in assay [7], in [8], in assay [9], in assay [10] and in [11]. Besides, the outcome was “inactive” with TIMP1, TIMP1 (gene 7076); “inactive” in [12]; “inactive” in [14]; “inactive” in assay [15]; “inactive” in assay [16].

On to `Cn1c(=O)c2[nH]cnc2n(C)c1=O`, for which the result in assay [17], in [1], in assay [2], in assay [3], in assay [4] and in assay [5] was inactive. Further, the call in [6], in assay [7], in assay [8], in [10], in assay [18] and in assay [11] was inactive. Besides, the outcome with TIMP1, TIMP1 (gene 7076) was “inactive”; in [13], “inactive”; in assay [14], “inactive”; in assay [15], “inactive”; in assay [16], “inactive”. Besides, the AC50 in assay [12] was 276 nM (active).
